Results filed as inconclusive are left out. A call without a number means that no potency is given here. Unmarked numbers belong to inactive results. Active and inactive are the calls of the source. Calls follow the shape of the dose curve; as a rule, active = well fitted activation curve with a large enough effect in the signal ratio in the repeat runs (not every such curve was filed as active); inconclusive = weak or mixed curves; inactive = flat fitted curve, though single readings scatter; the % refers to the signal ratio. Peptide text beside a SMILES is read from it.

The values that follow come from PubChem BioAssay (Tox21).

The test is described as follows: p53 small molecule agonists, cell-based qHTS assay (AID 1963582). As to conditions: HCT-116 p53RE-bla reporter, beta-lactamase FRET ratio, 16 h; series mostly up to 66 µM; activation: at the top concentration. The text has this: National Center for Advancing Translational Sciences [NCATS]
Division of Preclinical Innovation [DPI]
U.S. Environmental Protection Agency [EPA]
National Institutes of Environmental Health Sciences [NIEHS]
National Toxicology Program [NTP]
U.S. Food and Drug Administration [FDA]
p53, a tumor suppressor protein, is activated following cellular insult, including DNA damage and other cellular stresses. The activation of p53 regulates cell fate by inducing DNA repair, cell cycle arrest, apoptosis, or cellular senescence. The activation of p53, therefore, is a good indicator of DNA damage and other cellular stresses. […] The activation of the reporter gene under culture conditions can be detected by fluorescence intensity. This cell line was used to screen the Tox21 10K compound library in a 1536-well plate format and to identify agonists that activate the p53 signaling pathway.
Tox21 Assay Protocol Summary:
The p53RE-bla cells were dispensed at 4,000 cells/5 ul/well in 1536-well black wall/clear bottom plates using a Multidrop dispenser. After the assay plates were incubated at a 37 C/5% CO2 incubator for 5 hours, 23 nL of compounds dissolved in DMSO, positive controls or DMSO only was transferred to the assay plate by a pin tool. The plates were incubated at 37 C for 16 hours. After 1 uL of LiveBLAzerTM B/G FRET substrate was added using a Flying Reagent Dispenser, the plates were incubated at room temperature for 2 hours, and fluorescence intensity was measured by an Envision plate reader.
Background: qHTS replaces the single test concentration by a dilution series.
On to `CCCCCCCCCCCCCC(=O)OC(C)C`, for which the Potency entry was “inactive”. With `NC(=O)/N=N/C(N)=O`, the Potency entry is “inactive”.

As to `COC(=O)c1cccc(C(=O)OC)c1`, the Potency entry was “inactive”. For the compound `CCOc1ccc(NC(=O)CC(C)O)cc1` (stereo not given), the Potency result was “inactive”. For `Cc1[nH]c(=O)c(C#N)cc1-c1ccncc1`, the Potency entry was “inactive”. Turning to `CN(C)CCN(Cc1cccs1)c1ccccn1`, the “activation” value was 2.09%.

Consider `O=C(O)CCCCCCCCC(=O)O`, for which the Potency result was “inactive”.

With `COC(=O)[C@H](Cc1ccccc1)NC(=O)[C@@H](N)CC(=O)O` (H-Asp-Phe-OMe), the Potency entry was “inactive”. For the compound `CC1(C)NC(=O)N(c2ccc([N+](=O)[O-])c(C(F)(F)F)c2)C1=O`, the “activation” value is -2.7% [at 30.3 µM]. `Cc1ccc(C)c(O)c1`: the Potency result is “inactive”. On to `C#CC1(O)CC[C@H]2[C@@H]3CCC4=CCCC[C@@H]4[C@H]3CC[C@@]21C` (stereo not given in full), for which the “activation” value was -4.29% [at 30.3 µM]. `CC1(C)OC(=O)NC1=O`: the Potency result is “inactive”. In the case of `O=S(=O)(O)c1ccc2ccccc2c1`, the Potency entry is “inactive”.

Take `Cc1ccc(C(C)C)cc1`: the Potency entry is “inactive”.

Turning to `CC12CCC(CC1)C(C)(C)O2`, the Potency result is “inactive”. As for `Cc1cc(C)nc(NS(=O)(=O)c2ccc(N)cc2)n1`, the Potency result was “inactive”. In the case of `CCCCCCC=O`, the Potency result is “inactive”. Consider `CCC(=O)/C=C/C1C(C)=CCCC1(C)C` (stereo not given), for which the Potency entry is “inactive”. Regarding `CCO[Si](CCCNC(N)=O)(OCC)OCC`, the Potency result is “inactive”. Take `CC(C)(C)NC(=O)[C@H]1CC[C@H]2[C@@H]3CC[C@H]4NC(=O)C=C[C@]4(C)[C@H]3CC[C@]12C`: the Potency entry was “inactive”. With `CC(=O)Nc1cccc(O)c1`, the Potency result is “inactive”.

As to `Nc1ccc(S(N)(=O)=O)cc1`, the Potency result was “inactive”.

As for `NNC(=O)c1ccncc1`, the Potency entry was “inactive”.

Regarding `NC(=O)c1cnccn1`, the Potency result is “inactive”. Take `[O-]/[N+](=N\O)c1ccccc1`: the Potency result was “inactive”.

Regarding `CCOC(=O)c1ccc(O)cc1`, the Potency entry is “inactive”.

For `Cc1cnc(NC(=O)C2=C(O)c3ccccc3S(=O)(=O)N2C)s1`, the Potency entry is “inactive”.

For `CCCCC(CC)COC(=O)c1ccc(N(C)C)cc1` (stereo not given), the Potency result is “inactive”. On to `Nc1cccc(N)c1`, for which the “activation” value was 11%. As to `O=C1CCC(N2C(=O)c3ccccc3C2=O)C(=O)N1` (stereo not given), the Potency result was “inactive”. Consider `Cc1ncc([N+](=O)[O-])n1C`, for which the Potency result is “inactive”. As for `Cc1cc(C)c(O)c(C)c1`, the Potency result is “inactive”.

Consider `C[C@H]1C[C@@H]2[C@H]([C@@H](O)C[C@@]3(C)[C@H]2CC[C@]3(O)C(=O)CO)[C@@]2(C)C=CC(=O)C=C12`, for which the Potency entry was “inactive”. Take `CCC(Cc1c(I)cc(I)c(N)c1I)C(=O)O` (stereo not given): the “activation” value was -6.96% [at 30.3 µM]. Turning to `CC(=O)c1ccc(S(=O)(=O)NC(=O)NC2CCCCC2)cc1`, the Potency entry is “inactive”. Still for that read-out and setting: for `CCN1CCCC1=O` the value was “inactive”; for `O=C1OC2(c3ccccc31)c1cc(I)c(O)c(I)c1Oc1c2cc(I)c(O)c1I`, “inactive”; for `COc1cc(OC)c(C(=O)CCCN2CCCC2)c(OC)c1`, “inactive”. `C=CCNC(N)=S`: the Potency entry was “inactive”. `CC1(C)CC(N)CC(C)(CN)C1` (stereo not given): the Potency entry was “inactive”.
